About 83,000 compounds went through this panel and 20% of them were active in at least one assay; those are over-represented in the sample as a whole.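 Cell lines were cultured in 96-well plates, exposed to a single compound concentration, and assessed for percent growth 48 hours later.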 Activity calls are given as the source filed them. How the source made its calls: active means growth percent below 10; inactive means the rest.
Experiments:
Test in all cases: NCI-60 one-dose screen, 48 h (100 = growth as untreated, 0 = no growth, -100 = all killed)
Conditions in all cases: 10 µM unless noted
[1] = tested on: DU-145 prostate
[2] = tested on: K-562 leukemia
[3] = tested on: MALME-3M melanoma
[4] = tested on: MDA-MB-231 breast
[5] = tested on: RXF 393 renal
[6] = tested on: SF-268 CNS
[7] = tested on: SF-295 CNS
[8] = tested on: SF-539 CNS
[9] = tested on: UACC-257 melanoma
[10] = tested on: M14 melanoma
[11] = tested on: HCT-15 colon
[12] = tested on: HT29 colon
[13] = tested on: SNB-75 CNS
[14] = tested on: SNB-19 CNS
[15] = tested on: U251 CNS
[16] = tested on: PC-3 prostate
[17] = tested on: SK-MEL-5 melanoma
[18] = tested on: UACC-62 melanoma
[19] = tested on: LOX IMVI melanoma
[20] = tested on: SK-MEL-28 melanoma

Measured: growth

O=c1oc2ccccc2c(Cl)c1Cl
inactive: [1] 107% | [2] 37.2% | [3] 58.5% | [4] 62.6% | [5] 66.6% | [6] 86.5% | [7] 106% | [8] 81.3% | [9] 40% | [10] 17.1% | [11] 38.9% | [12] 105% | [13] 82.4% | [14] 91.7% | [15] 49.1% | [16] 101% | [17] 46.1% | [18] 74.7% | [19] 10.5% | [20] 72.4%

Cc1ccc(-c2cc3c(cc2O)C2CCCCC2(N2CCOCC2)O3)cc1 (stereo not given)
inactive: [1] 106% | [2] 89.1% | [3] 101% | [4] 114% | [5] 90.6% | [6] 97.2% | [7] 103% | [8] 105% | [9] 102% | [10] 92.5% | [11] 101% | [12] 105% | [13] 75.4% | [14] 98.7% | [15] 98.6% | [16] 75.3% | [17] 99.1% | [18] 71.2% | [19] 87.1% | [20] 111%

CCCCN(CCCC)CC(C)(C)C(O)c1ccc(OC)c2ccccc12 (stereo not given)
active: [7] -7.15% | [12] 9.09%
inactive: [1] 69.2% | [2] 31.2% | [3] 47.3% | [4] 70.8% | [5] 65% | [6] 85.3% | [8] 76.9% | [9] 60.2% | [10] 37% | [11] 59.1% | [13] 101% | [14] 76.3% | [15] 50.3% | [16] 29.5% | [17] 50.7% | [18] 56.1% | [19] 66.6% | [20] 85%

Cn1c(=O)c2[nH]c(NN)nc2n(C)c1=O
inactive: [1] 123% | [2] 100% | [3] 135% | [4] 116% | [5] 123% | [6] 108% | [7] 108% | [8] 111% | [9] 119% | [10] 102% | [11] 97.2% | [12] 105% | [13] 89.6% | [14] 110% | [15] 105% | [16] 101% | [17] 105% | [18] 114% | [19] 101% | [20] 103%

COc1ccc(C(=O)Nn2c(NCC(=O)N3c4ccccc4Sc4ccccc43)nnc2-c2ccc(O)cc2)cc1
inactive: [1] 116% | [2] 114% | [3] 98.1% | [4] 101% | [5] 117% | [6] 111% | [7] 107% | [8] 117% | [9] 94.9% | [10] 91.7% | [11] 96.9% | [12] 98.2% | [13] 115% | [14] 111% | [15] 97% | [16] 97.6% | [17] 104% | [18] 104% | [19] 98.4% | [20] 119%

O=C(NCCCNc1cc(-c2cn(-c3ccccc3)nc2-c2cccc(O)c2)ccn1)c1cccc(O)c1
active: [2] 7.59%
inactive: [1] 78.3% | [3] 64.2% | [4] 43.5% | [5] 77.3% | [6] 63.8% | [7] 83.3% | [8] 69.5% | [9] 58.4% | [10] 52.8% | [11] 79.5% | [12] 87% | [13] 59.8% | [14] 79.7% | [15] 42.3% | [16] 39.4% | [17] 43.7% | [18] 42% | [19] 54.1% | [20] 77.6%

COc1ccc(-c2cc(-c3cc(OC)c(OC)c(OC)c3)c(C#N)c(N3CCOCC3)n2)cc1O
active: [2] 2.4%
inactive: [1] 59% | [3] 126% | [4] 49.8% | [5] 41.3% | [6] 49.6% | [7] 41.6% | [8] 37.9% | [9] 90.3% | [10] 67.5% | [11] 23.5% | [12] 108% | [13] 30.1% | [14] 52.3% | [15] 51.1% | [16] 38.9% | [17] 60.8% | [18] 89.9% | [19] 13.7% | [20] 60%

Cc1c(C)c2c(c(C)c1OCC(=O)O)CC[C@@](C)(CCC[C@@H](C)CCC[C@@H](C)CCCC(C)C)O2
inactive: [7] 35.8% [50 µM] | [9] 38.7% [50 µM] | [13] 67.6% [50 µM] | [14] 17% [50 µM]
active: [1] 6.97% [50 µM] | [2] 6.54% [50 µM] | [3] -35.8% [50 µM] | [4] -2.79% [50 µM] | [5] -34.5% [50 µM] | [6] -5.58% [50 µM] | [8] -7.25% [50 µM] | [10] -19.2% [50 µM] | [11] -28.5% [50 µM] | [12] 6.19% [50 µM] | [15] -30.3% [50 µM] | [16] -16% [50 µM] | [17] -77.1% [50 µM] | [18] -75.2% [50 µM] | [19] -83.9% [50 µM] | [20] -15.1% [50 µM]

Source: PubChem BioAssay (NCI)
